# Assay results from ChEMBL document CHEMBL3988442, “University of Dundee, Small-Polar-MMV Screening Library” (2021).
# Screen size: about 69,000 compounds; about 1,000 (1.4%) showed an effect of 50% or more. The sample holds strong results, similar compounds and a random draw of the others, so the mix is not that of the screen.
# System: Leishmania donovani
# Experiment: Leishmania intramacrophage assay
# Format: functional, organism-based
# Design: scale not given: in the data most compounds retested in dose-response had high values
compound,measurement,setting,value
CC(C)(C)c1nc(CNc2ccccc2SCCC(N)=O)cs1,Percent Effect,"30.3 µM, […]",-34.53%
NC(=O)C(NC(=O)CCc1ccc(Cl)s1)c1ccccc1 (stereo not drawn),Percent Effect,"30.3 µM, […]",20.24%
CC(C)(C)c1ncc(CNc2ccccc2SCCC(N)=O)s1,Percent Effect,"30.3 µM, […]",-11.51%
Cc1ccc(CNc2ccccc2SCCC(N)=O)s1,Percent Effect,"30.3 µM, […]",58.74%
NC(=O)CCSc1ccccc1NCc1ccc(Cl)s1,Percent Effect,"30.3 µM, […]",57.16%
NC(=O)C(NCc1ccc(Cl)s1)c1ccccc1 (stereo not drawn),Percent Effect,"30.3 µM, […]",22.99%
Cc1nn(C)c(C)c1CN(C)C(=O)c1cccc(CCC(C)(C)O)c1,Percent Effect,"30.3 µM, […]",45.36%
O=C(O)C(F)(F)F.O=C(c1ccc[nH]1)N1CCCn2c(CNC3CCC3)nnc2C1,Percent Effect,"30.3 µM, […]",19.78%
Cc1ccccc1-c1cncc(C2CCN(C3CCOCC3)CC2)n1,Percent Effect,"30.3 µM, […]",-12.97%
C1CCC(c2nc3c(c(N4CCN5CCCC5C4)n2)CCNCC3)C1 (stereo not drawn),Percent Effect,"30.3 µM, […]",52.04%
C1CCC(c2nc3c(c(N4CC(N5CCOCC5)C4)n2)CCNCC3)C1,Percent Effect,"30.3 µM, […]",33.91%
NCC1CCN(c2nc(C3CCCC3)nc3c2CCNCC3)C1 (stereo not drawn),Percent Effect,"30.3 µM, […]",-3.279%
CCc1cn[nH]c1C1CCN(c2cc(C)c3cccc(OC)c3n2)CC1,Percent Effect,"30.3 µM, […]",13.27%
COCCNC(=O)c1nc(-c2cn(C)cn2)n2ccccc12,Percent Effect,"30.3 µM, […]",36.99%
Cn1cnc(-c2nc(C(=O)NCCN3CCCC3)c3ccccn23)c1,Percent Effect,"30.3 µM, […]",50.91%
Cn1cnc(-c2nc(C(=O)NCCN3CCOCC3)c3ccccn23)c1,Percent Effect,"30.3 µM, […]",40.37%
COCCN1CCN(Cc2nccs2)[C@H]2CS(=O)(=O)C[C@H]21,Percent Effect,"30.3 µM, […]",-6.4%
O=C(NCCC(=O)N1CCCC1)c1nn(-c2ccccc2F)cc1O,Percent Effect,"30 µM, 30.03 µM",-0.1897%
Cc1ncsc1CCC(=O)N1CCn2cccc2C1c1cccnc1 (stereo not drawn),Percent Effect,"30.3 µM, […]",18.51%
CNS(=O)(=O)c1ccc(CN(C)Cc2nc3ccc(F)cc3[nH]2)cc1,Percent Effect,"30.3 µM, […]",-17.23%
CN(Cc1cnc(C(C)(C)C)nc1)Cc1nc2ccc(F)cc2[nH]1,Percent Effect,"30.3 µM, […]",52.7%
Cc1ccc(CN(C)Cc2nc3ccc(F)cc3[nH]2)cn1,Percent Effect,"30.3 µM, […]",12.06%
Cc1c(C(=O)NCC2CCS(=O)(=O)C2)cnn1-c1ccccc1 (stereo not drawn),Percent Effect,"30.3 µM, […]",-5.688%
CN(C)C(=O)c1cccnc1-c1ccc2c(c1)OCO2,Percent Effect,"30.3 µM, […]",11.7%
C[C@@H]1CN(Cc2cc3ccccc3n2C)CC[C@]1(C)O,Percent Effect,"30.3 µM, […]",19.22%
C[C@@H]1CN(Cc2cc3ccccc3n2C)CC[C@@]1(O)C1CC1,Percent Effect,"30.3 µM, […]",34.38%
Cc1ccc2c(c1)cc(CN1CC[C@](C)(O)[C@H](C)C1)n2C,Percent Effect,"30.3 µM, […]",50.4%
CC(C(=O)N1CCN(CCOc2ccccc2)CC1)n1cncn1 (stereo not drawn),Percent Effect,"30.3 µM, […]",10.7%
CCOCC1CN(S(=O)(=O)C2CC2)Cc2cnn(C)c21 (stereo not drawn),Percent Effect,"30.3 µM, […]",-42.59%
CN(CC(=O)N1CCCC1)C(=O)c1ccccc1Nc1ccccc1,Percent Effect,"30.3 µM, […]",-2.979%
CCc1cnc(N)nc1NC(C)c1ccc(C)c(C)c1 (stereo not drawn),Percent Effect,"30.3 µM, […]",88.85%
CCc1cnc(N)nc1N[C@@H](C)c1ncccc1C,Percent Effect,"30.3 µM, […]",22.19%
CCc1cnc(N)nc1NC(C)c1cnn(C)c1 (stereo not drawn),Percent Effect,"30.3 µM, […]",1.659%
CC(C)OC[C@H]1CCC[C@]12CN(S(=O)(=O)c1cn(C)cn1)CCO2,Percent Effect,"30.3 µM, […]",9.701%
NC(c1ccc(F)cc1)c1cccs1 (stereo not drawn),Percent Effect,"30.3 µM, […]",6.777%
CN(C)CCO[C@@H]1CC[C@H]2[C@H]1OCCN2C(=O)c1ccccc1F,Percent Effect,"30.3 µM, […]",24.56%
Clc1ccccc1C1(c2ccnc(-c3ccncc3)n2)CCNCC1,Percent Effect,"30 µM, 30.03 µM",69.77%
CC(C)c1nccc(CN2CCC(O)(CN3CCCCC3)C2)n1 (stereo not drawn),Percent Effect,"30.3 µM, […]",18.94%
CC(C)(C)c1nccc(C2(c3ccccc3Cl)CCNCC2)n1,Percent Effect,"30.3 µM, […]",98.02%
O=c1[nH]cccc1-c1nccc(C2(c3ccccc3Cl)CCNCC2)n1,Percent Effect,"30.3 µM, […]",3.768%
CCC1C(=O)NCCN1c1ccnc(C(C)(C)C)n1 (stereo not drawn),Percent Effect,"30.3 µM, […]",-23.65%
CC(C)c1nccc(C2(c3ccccc3Cl)CCNCC2)n1,Percent Effect,"30.3 µM, […]",86.79%
CC(C)c1nccc(CN2CCCC(O)(CN3CCCC3)C2)n1 (stereo not drawn),Percent Effect,"30.3 µM, […]",-4.495%
Clc1ccccc1C1(c2ccnc(-c3ncccn3)n2)CCNCC1,Percent Effect,"30 µM, 30.03 µM",15.9%
CC(C)CSCCN1CCN(S(C)(=O)=O)CC1,Percent Effect,"30.3 µM, […]",-11.46%
O=C(c1ccccc1)N1C[C@@H]2CC[C@H](C1)N(C(=O)CN1CCOCC1)C2,Percent Effect,"30.3 µM, […]",12.92%
CCNc1c(C#N)c(=O)n(C)c(=O)n1C,Percent Effect,"30.3 µM, […]",22.41%
OC1CCN(c2ccnc(NCCc3ccccc3Cl)n2)C1 (stereo not drawn),Percent Effect,"30.3 µM, […]",64.18%
OC1CCN(c2ccnc(NCCc3ccccc3Cl)n2)CC1,Percent Effect,"30.3 µM, […]",-1.281%
OC1CCN(c2ccnc(NCCN3CCc4ccccc4C3)n2)C1 (stereo not drawn),Percent Effect,"30.3 µM, […]",47%
Cc1ccc(F)c(C(=O)Nc2cccc(CCN3CCCC3)c2)c1,Percent Effect,"30.3 µM, […]",51.62%
Cc1cc(=O)c(C(=O)Nc2cccc(CCN3CCCC3)c2)c[nH]1,Percent Effect,"30.3 µM, […]",12.01%
Cn1cc(C(=O)Nc2cccc(CCN3CCCC3)c2)ccc1=O,Percent Effect,"30.3 µM, […]",25.83%
CN(C(=O)c1cccc2[nH]ncc12)C1CCN(c2ccccn2)CC1,Percent Effect,"30 µM, 30.03 µM",-37.63%
COc1cc(CNCc2ccnc(N3CCOCC3)c2)cc(OC)c1,Percent Effect,30 µM,28.31%
COc1cc(CNCc2ccnc(N3CCOCC3)c2)cc(Cl)c1OC,Percent Effect,"30 µM, 30.03 µM",26.59%
COc1c(C)cc(CNCc2ccnc(N3CCOCC3)c2)cc1C.Cl,Percent Effect,30 µM,54.99%
O=C(CCc1ccco1)Nc1ncn(CC(=O)N2CCCCCC2)n1,Percent Effect,"30.3 µM, […]",4.673%
Cn1ncc2c(NC3CCCN(C(=O)C4CC4)C3)nc(C(C)(C)C)nc21 (stereo not drawn),Percent Effect,"30.3 µM, […]",-38.63%
Cn1ncc2c(N[C@H]3CCCC[C@@H]3O)nc(C(C)(C)C)nc21,Percent Effect,"30.3 µM, […]",44.26%
Cn1ncc2c(N[C@H]3CC[C@@H](N)CC3)nc(C(C)(C)C)nc21,Percent Effect,"30.3 µM, […]",100.6%
CSCC[C@@H]1CN2CCC[C@H]2CN1Cc1cn(C)nc1C,Percent Effect,"30.3 µM, […]",-2.658%
O=C(COCc1nc(-c2ccncc2)no1)N1CCCC1,Percent Effect,"30 µM, 30.03 µM",18.4%
O=C(COCc1nc(-c2ccncc2)no1)N1CCCCC1,Percent Effect,"30.3 µM, […]",-11.93%
CC1CCCCN1C(=O)COCc1nc(-c2ccncc2)no1 (stereo not drawn),Percent Effect,"30.3 µM, […]",55.9%
O=C(Nc1cccc(F)c1)C1CCN(Cc2noc(C3CC3)n2)CC1,Percent Effect,"30.3 µM, […]",33.46%
CN(Cc1ccc(C(=O)O)cc1)C(=O)c1sccc1OC(F)F,Percent Effect,"30.3 µM, […]",18.71%
CCC1(CO)CCCN(C(=O)c2cc(COc3cccc(F)c3)[nH]n2)C1 (stereo not drawn),Percent Effect,"30.3 µM, […]",65.29%
CCC1(CO)CCCN(C(=O)c2cc(COc3ccccc3F)[nH]n2)C1 (stereo not drawn),Percent Effect,"30.3 µM, […]",-9.881%
CCC1(CO)CCN(C(=O)c2cc(COc3ccccc3F)[nH]n2)CC1,Percent Effect,"30.3 µM, […]",-10.91%
Cc1cccc(CN2CCn3c(COc4ncccn4)nnc3C2)n1,Percent Effect,"30.3 µM, […]",26.49%
COCCn1cc(CCC(=O)Nc2c(C)nn(C)c2C)c2ccccc21,Percent Effect,"30.3 µM, […]",-5.699%
CC(C)c1nc(CN(C)C2CCN(CCc3ccncc3)C2)no1 (stereo not drawn),Percent Effect,30 µM,35.17%
CC(C)c1nc(CN(C)C(=O)C(O)c2ccc(Cl)cc2)cs1 (stereo not drawn),Percent Effect,"30.3 µM, […]",-6.394%
CC(C)C[C@@H](N)C(=O)N(C)Cc1csc(C(C)C)n1,Percent Effect,"30.3 µM, […]",18.19%
CC(C)c1nc(CN(C)C(=O)[C@H](N)Cc2ccc(Cl)cc2)cs1,Percent Effect,"30.3 µM, […]",64.25%
CN1CCN(C(=O)CC2CCN(CCc3ccccn3)CC2)CC1,Percent Effect,"30 µM, 30.03 µM",28.67%
COC[C@@H]1CCCN1C(=O)c1cc(-c2cccc(OC)c2)n[nH]1,Percent Effect,"30.3 µM, […]",15.97%
O=C(CCCn1cnc2ccccc2c1=O)Nc1nc[nH]n1,Percent Effect,"30.3 µM, […]",-11.87%
CC(C)c1ccc(S(=O)(=O)N2CSCC2C(=O)NCC(F)(F)F)cc1 (stereo not drawn),Percent Effect,30 µM,31.97%
CC(C)CCCNC(=O)Nc1ccc(C(N)=O)c(Cl)c1,Percent Effect,30 µM,-4.358%
Cn1cc(C2COC3(CCN(C(=O)Cc4ccccc4)CC3)C2)cn1 (stereo not drawn),Percent Effect,"30.3 µM, […]",7.925%
O=C(CC1CC1)N1CCC2(CC1)CN(c1ncccn1)CCO2,Percent Effect,"30 µM, 30.03 µM",2.315%
CC1COC2(CCN(C(=O)Cc3ccncc3)CC2)C1.O=C(O)C(F)(F)F (stereo not drawn),Percent Effect,"30.3 µM, […]",9.251%
O=C(Cc1ccncc1)N1CCC2(CC1)CC(c1ccccc1)CO2.O=C(O)C(F)(F)F (stereo not drawn),Percent Effect,"30.3 µM, […]",68.9%
O=C(Cc1ccccn1)N1CCC2(CC1)CN(c1ncccn1)CCO2.O=C(O)C(F)(F)F.O=C(O)C(F)(F)F,Percent Effect,"30.3 µM, […]",12.21%
O=C(Cc1ccccc1)N1CCC2(CC1)CN(c1ncccn1)CCO2,Percent Effect,"30.3 µM, […]",60.82%
OCC1(NCc2cnc(-c3ccccn3)s2)CCOCC1,Percent Effect,"30.3 µM, […]",-4.185%
CNC(=O)NCC(=O)N(C)C(c1ccc(Cl)cc1)c1cccnc1 (stereo not drawn),Percent Effect,"30.3 µM, […]",-0.8032%
CN(Cc1cncnc1)[C@H]1CN(C(=O)c2ccc[nH]2)[C@@H]2CCCO[C@@H]21,Percent Effect,"30.3 µM, […]",13.74%
CCCc1n[nH]c(C2CN(C(=O)CCCn3ccnc3)CCO2)n1 (stereo not drawn),Percent Effect,"30.3 µM, […]",48.09%
CCCc1n[nH]c(C2CN(C(=O)CCCn3cccn3)CCO2)n1 (stereo not drawn),Percent Effect,"30 µM, 30.03 µM",8.129%
CCCc1n[nH]c(C2CN(C(=O)CCCn3ccnc3C)CCO2)n1 (stereo not drawn),Percent Effect,"30.3 µM, […]",52.76%
CCCC(=O)NCC(=O)Nc1cc(F)ccc1SCC(F)F,Percent Effect,"30.3 µM, […]",-46.76%
CN(C)C(=O)CN1C[C@@H]2CC[C@H](C1)N(C(=O)CCCn1cncn1)C2,Percent Effect,"30.3 µM, […]",3.091%
CC(C)(C)n1nnnc1CN(Cc1ccccc1)Cc1ccccc1Cl,Percent Effect,"30.3 µM, […]",-43.37%
CC(C)(C)n1nnnc1CN(Cc1ccccc1)Cc1ccc(Cl)cc1,Percent Effect,"30.3 µM, […]",73.63%
CC(C)(C)n1nnnc1CN(CCc1ccccc1)Cc1ccccc1,Percent Effect,"30.3 µM, […]",46.18%
CCC(CNC(=O)c1ccccc1OC)N1CCc2ccccc2C1 (stereo not drawn),Percent Effect,"30.3 µM, […]",6.323%
CC(C)OCCCNC(=O)CS(=O)(=O)Cc1ccc(Cl)cc1,Percent Effect,30 µM,-19.7%
COC(=O)N1CCCN(Cn2nc(C)c(Br)c2C)CC1,Percent Effect,"30.3 µM, […]",-25.9%
COCC(=O)N1CCN(Cn2nc(C)c(Br)c2C)CC1,Percent Effect,"30.3 µM, […]",52.22%
CCC(=O)N1CCCN(Cn2nc(C)c(Br)c2C)CC1,Percent Effect,"30.3 µM, […]",-2.566%
